Reference: the supplement of paper PMC9925115
Where “and” joins values, the source holds several entries; their conditions need not be identical. Equal values may be shown once.

Test system: FLX1 + dox-induced PRKAR1A G325D
Experiment: difference in log2 fold change of viability vs plate median (dox-induced PRKAR1A G325D minus uninduced); higher = compound less effective when PKA is inhibited
Conditions: concentration: not stated (2 or 5 uM); 5 days
Description: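 For each plate a log2 fold change vs the plate median was derived, and the values without dox were subtracted from those with dox, averaged over three biological replicates.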

Q: Which “difference in log2 fold change of viability” value (shortened to “difference in log2 fold change”) does the source give for O=C1NCCc2[nH]c(-c3ccncc3)cc21 here?
A: 0.179

Q: With CN1CCC(COc2cnc(-c3cccc(Cn4nc(-c5cccc(C#N)c5)ccc4=O)c3)nc2)CC1 as the molecule, how does the “difference in log2 fold change” value read?
A: -0.973

Q: Which “difference in log2 fold change” value does the source give for CN(C[C@@H]1COCCO1)S(=O)(=O)Nc1ccc2ccc3ncc(-c4cnn(C)c4)cc3c(=O)c2c1 here?
A: -0.247

Q: Which “difference in log2 fold change” value does the source give for CNC(=O)Nc1ccc(-c2nc(N3CC4CCC(C3)O4)c3cnn(C4CCC5(CC4)OCCO5)c3n2)cc1 here?
A: 1.48

Q: For CN(c1ncccc1CNc1nc(Nc2ccc3c(c2)CC(=O)N3)ncc1C(F)(F)F)S(C)(=O)=O, which “difference in log2 fold change” value is on record?
A: 0.235 and 0.428

Q: CC(C)(C)c1cc(NC(=O)Nc2ccc(-c3cn4c(n3)sc3cc(OCCN5CCOCC5)ccc34)cc2)no1 [Quizartinib (AC220)] was tested. Which “difference in log2 fold change” value did it give?
A: 0.254

Q: With N#Cc1c(NC(=O)c2cccc3ccccc23)sc2c1CCCC2 [JNK Inhibitor IX] as the molecule, how does the “difference in log2 fold change” value read?
A: 0.317

Q: How did the “difference in log2 fold change” value turn out when COc1cc2ncnc(Oc3ccc(CC(=O)Nc4cnn(C(C)C)c4)cc3)c2cc1OC was run?
A: -0.126

Q: Which “difference in log2 fold change” value does the source give for COc1cc2nccc(Oc3ccc(NC(=O)C4(C(=O)Nc5ccc(F)cc5)CC4)cc3)c2cc1OC [Cabozantinib malate (XL184)] here?
A: -0.77

Q: For COc1ccc(-c2ccc3c(N4CCOCC4)nc(N4C[C@@H](C)O[C@@H](C)C4)nc3n2)cc1CO, which “difference in log2 fold change” value is on record?
A: 0.463

Q: Which “difference in log2 fold change” value does the source give for CN1CCN(Cc2ccc(-c3cnc4[nH]cc(-c5ccc6[nH]ccc6c5)c4c3)cc2)CC1 here?
A: -0.00541

Q: How did the “difference in log2 fold change” value turn out when CSc1cccc(Nc2ncc3cc(-c4c(Cl)cccc4Cl)c(=O)n(C)c3n2)c1 was run?
A: -0.0582

Q: For C[C@]1(O)C[C@@H](c2nc(-c3ccc4ccc(-c5ccccc5)nc4c3)c3c(N)nccn32)C1 [Linsitinib (OSI-906)], which “difference in log2 fold change” value is on record?
A: 0.468

Q: Which “difference in log2 fold change” value does the source give for CC(C)n1nc(-c2cc3cc(O)ccc3[nH]2)c2c(N)ncnc21 [Torkinib (PP242)] here?
A: 0.611

Q: Which “difference in log2 fold change” value does the source give for Cc1[nH]nc2ccc(-c3cncc(OC[C@@H](N)Cc4ccccc4)c3)cc12 here?
A: 0.18

Q: CS(=O)(=O)c1cccc(CNc2nc(Nc3ccc4c(c3)CCC(=O)N4)ncc2C(F)(F)F)c1 was tested. Which “difference in log2 fold change” value did it give?
A: -0.0481

Q: With C=CC(=O)Nc1cccc(Oc2nc(Nc3ccc(N4CCN(C)CC4)cc3OC)ncc2Cl)c1 as the molecule, how does the “difference in log2 fold change” value read?
A: -1.14

Q: With COc1ccccc1-c1cc(Nc2cccc(CS(N)(=O)=O)c2)ncn1 as the molecule, how does the “difference in log2 fold change” value read?
A: 0.055

Q: Which “difference in log2 fold change” value does the source give for Cc1ccc(NC(=O)c2cccc(N(C)C)c2)cc1NC(=O)c1ccc(O)cc1 here?
A: 0.402

Q: Which “difference in log2 fold change” value does the source give for O=C(Nc1ccc(OC(F)(F)F)cc1)c1sccc1NCc1ccnc2ccccc12 here?
A: 0.386

Q: COc1cc2ncnc(Nc3cccc(Cl)c3)c2cc1OC [AG-1478 (Tyrphostin AG-1478)] was tested. Which “difference in log2 fold change” value did it give?
A: 0.0422

Q: How did the “difference in log2 fold change” value turn out when Cc1ccc(C(=O)Nc2cccc(C(F)(F)F)c2)cc1Nc1nc(-c2cccnc2)nc2c1cnn2C was run?
A: 0.868

Q: With CN(C)Cc1cccc(N=C(c2ccccc2)c2c(O)[nH]c3cc(C(=O)N(C)C)ccc23)c1 as the molecule, how does the “difference in log2 fold change” value read?
A: 0.0526

Q: How did the “difference in log2 fold change” value turn out when C[C@@H](Oc1cc(-n2cnc3ccc(CN4CCN(C)CC4)cc32)sc1C(N)=O)c1ccccc1C(F)(F)F was run?
A: -0.2

Q: How did the “difference in log2 fold change” value turn out when Cn1cc(/C=C2\C(=O)Nc3cccnc32)c2ccccc21 was run?
A: 0.00477

Q: For O=c1ccc2ccc(O)c(O)c2o1 [Daphnetin], which “difference in log2 fold change” value is on record?
A: -0.062

Q: How did the “difference in log2 fold change” value turn out when COc1cc2nccc(Oc3ccc(NC(=O)Nc4cc(C)on4)c(Cl)c3)c2cc1OC [Tivozanib (AV-951)] was run?
A: -0.0533

Q: Which “difference in log2 fold change” value does the source give for CC(=O)Nc1nc(C)c(-c2ccc(Cl)c(S(=O)(=O)NCCO)c2)s1 here?
A: 1.62

Q: Which “difference in log2 fold change” value does the source give for CNC(=O)c1cc(Oc2ccc(NC(=O)Nc3ccc(Cl)c(C(F)(F)F)c3)c(F)c2)ccn1 [Regorafenib (BAY 73-4506)] here?
A: -0.347

Q: With COc1cc2c(Nc3ccc(NC(=O)c4ccccc4)cc3)ncnc2cc1OCCCN1CCOCC1 as the molecule, how does the “difference in log2 fold change” value read?
A: 0.301

Q: How did the “difference in log2 fold change” value turn out when Cc1cc(C)c(/C=C2\C(=O)Nc3ccccc32)[nH]1 [Semaxanib (SU5416)] was run?
A: 0.256

Q: How did the “difference in log2 fold change” value turn out when CS(=O)(=O)N1CCN(Cc2cc3nc(-c4cccc5[nH]ncc45)nc(N4CCOCC4)c3s2)CC1 [Pictilisib (GDC-0941)] was run?
A: -0.0931

Q: With CN1CCN(c2ccc3nc(-c4c(N)c5c(F)cccc5[nH]c4=O)[nH]c3c2)CC1 [Dovitinib (TKI-258, CHIR-258)] as the molecule, how does the “difference in log2 fold change” value read?
A: 0.0764

Q: For C=CC(=O)Nc1cccc(Nc2nc(Nc3ccc(OCCOC)cc3)ncc2F)c1, which “difference in log2 fold change” value is on record?
A: -0.726

Q: For Cc1cc([C@@H](C)Nc2ccccc2C(=O)O)c2nc(N3CCOCC3)cc(=O)n2c1, which “difference in log2 fold change” value is on record?
A: 0.0369

Q: O=c1ncn2nc(Sc3ccc(F)cc3F)ccc2c1-c1c(Cl)cccc1Cl was tested. Which “difference in log2 fold change” value did it give?
A: 2.06

Q: Which “difference in log2 fold change” value does the source give for CC(C)CC(=O)Nc1n[nH]c2c1CN(C(=O)C1CCN(C)CC1)C2(C)C here?
A: 0.243

Q: How did the “difference in log2 fold change” value turn out when Cn1cnc2c(F)c(Nc3ccc(Br)cc3F)c(C(=O)NOCCO)cc21 was run?
A: -1.09

Q: How did the “difference in log2 fold change” value turn out when CNC(=O)CN1CCC(Oc2cc3c(Nc4cccc(Cl)c4F)ncnc3cc2OC)CC1 [Sapitinib (AZD8931)] was run?
A: -0.745
